PubChem BioAssay AID1159580 (chemical genetic matrix, 2015)
Values joined by “and” are separate entries in the source; they are usually repeats but may differ in a detail not shown here. Equal entries are not always repeated. Hit rate of the full screen: of about 5,500 compounds, about 2,000 (36%) were called active. About 18% were inconclusive and are not listed. Rule as the data show it: active = normalized growth mostly below about 0.91 (no sharp cut-off); inconclusive = no clear call, values can overlap the other calls; inactive = mostly above about 0.92. The list shows a part of the results.

Assay: chemical genetic growth profiling, strain panel (AID 1159580);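 also: tested at 20 µM; growth read once vehicle control cultures reached saturation at 30 °C; 1 = growth at the plate median or of vehicle wells; lower values mean less growth of the strain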
Settings: S. cerevisiae deletion strains, growth OD

CCCCOc1ccc(OCCCN2CCOCC2)cc1
normalized growth (locus YAL013W, strain DEP1, stronger effect = lower value): 0.994 (inactive) | normalized growth (locus YAL021C, strain ccr4, stronger effect = lower value): 0.829 (active) | normalized growth (locus YAL026C, strain drs2, stronger effect = lower value): 0.0964 (active) | normalized growth (locus YAL030W, strain snc1, stronger effect = lower value): 0.988 (inactive) | normalized growth (locus YBL061C, strain skt5, stronger effect = lower value): 0.955 (inactive) | normalized growth (locus YBR009C, strain hhf1, stronger effect = lower value): 0.96 (inactive) | normalized growth (locus YBR021W, strain FUR4, stronger effect = lower value): 1.16 [resistant] (active) | normalized growth (locus YBR023C, strain chs3, stronger effect = lower value): 0.946 (inactive) | normalized growth (locus YBR171W, strain sec66, stronger effect = lower value): 0.942 (inactive) | normalized growth (locus YBR229C, strain ROT2, stronger effect = lower value): 1 (inactive) | normalized growth (locus YBR231C, strain swc5, stronger effect = lower value): 0.935 (inactive) | normalized growth (locus YBR279W, strain paf1, stronger effect = lower value): 0.918 (active) | normalized growth (locus YCL011C, strain gbp2, stronger effect = lower value): 0.966 (inactive) | normalized growth (locus YCL016C, strain dcc1, stronger effect = lower value): 0.928 (inactive) | normalized growth (locus YCL029C, strain bik1, stronger effect = lower value): 0.938 (inactive) | normalized growth (locus YCL069W, strain vba3, stronger effect = lower value): 0.995 (inactive) | normalized growth (locus YCR088W, strain abp1, stronger effect = lower value): 0.997 (inactive) | normalized growth (locus YDL005C, strain med2, stronger effect = lower value): 1 (inactive) | normalized growth (locus YDL035C, strain GPR1, stronger effect = lower value): 0.855 (active) | normalized growth (locus YDL040C, strain nat1, stronger effect = lower value): 0.987 (inactive) | normalized growth (locus YDL074C, strain BRE1, stronger effect = lower value): 0.841 (inactive) | normalized growth (locus YDL101C, strain DUN1, stronger effect = lower value): 0.963 (inactive) | normalized growth (locus YDL134C, strain PPH21, stronger effect = lower value): 0.823 (active) | normalized growth (locus YDL185W, strain tfp1, stronger effect = lower value): 0.979 (inactive) | normalized growth (locus YDL192W, strain arf1, stronger effect = lower value): 0.893 (active) | normalized growth (locus YDR001C, strain nth1, stronger effect = lower value): 0.983 (inactive) | normalized growth (locus YDR069C, strain doa4, stronger effect = lower value): 0.883 (active) | normalized growth (locus YDR101C, strain arx1, stronger effect = lower value): 0.916 (active) | normalized growth (locus YDR137W, strain rgp1, stronger effect = lower value): 0.913 (inactive) | normalized growth (locus YDR150W, strain NUM1, stronger effect = lower value): 0.984 (inactive) | normalized growth (locus YDR159W, strain sac3, stronger effect = lower value): 0.943 (inactive) | normalized growth (locus YDR162C, strain NBP2, stronger effect = lower value): 0.952 (inactive) | normalized growth (locus YDR195W, strain ref2): 1.21 [resistant] (active) | normalized growth (locus YDR297W, strain sur2, stronger effect = lower value): 0.968 (inactive) | normalized growth (locus YDR318W, strain mcm21, stronger effect = lower value): 0.884 (active) | normalized growth (locus YDR334W, strain swr1, stronger effect = lower value): 0.947 (inactive) | normalized growth (locus YDR335W, strain msn5, stronger effect = lower value): 0.904 (active) | normalized growth (locus YDR388W, stronger effect = lower value): 0.9 (active) | normalized growth (locus YDR392W, strain spt3, stronger effect = lower value): 0.868 (inactive) | normalized growth (locus YDR502C, strain sam2, stronger effect = lower value): 0.872 (active) | normalized growth (locus YEL003W, strain gim4, stronger effect = lower value): 0.918 (inactive) | normalized growth (locus YEL037C, strain rad23, stronger effect = lower value): 0.98 (inactive) | normalized growth (locus YEL061C, strain CIN8 (second series), stronger effect = lower value): 0.973 (inactive) | normalized growth (locus YEL061C, strain CIN8, stronger effect = lower value): 0.931 (inactive) | normalized growth (locus YER015W, strain faa2, stronger effect = lower value): 0.925 (active) | normalized growth (locus YER016W, strain bim1, stronger effect = lower value): 0.983 (inactive) | normalized growth (locus YER110C, stronger effect = lower value): 0.922 (inactive) | normalized growth (locus YER111C, strain swi4, stronger effect = lower value): 0.962 (inactive) | normalized growth (locus YER155C, strain BEM2 (second series), stronger effect = lower value): 0.407 (active) | normalized growth (locus YER155C, strain BEM2, stronger effect = lower value): 1.04 (inactive) | normalized growth (locus YER167W, strain BCK2, stronger effect = lower value): 0.838 (active) | normalized growth (locus YFR010W, strain ubp6, stronger effect = lower value): 0.884 (active) | normalized growth (locus YGL078C, strain dbp3, stronger effect = lower value): 0.966 (inactive) | normalized growth (locus YGL086W, strain mad1, stronger effect = lower value): 0.906 (active) | normalized growth (locus YGL167C, strain pmr1, stronger effect = lower value): 0.966 (inactive) | normalized growth (locus YGL173C, strain kem1, stronger effect = lower value): 0.929 (inactive) | normalized growth (locus YGL227W, strain vid30, stronger effect = lower value): 0.966 (inactive) | normalized growth (locus YGL240W, strain doc1, stronger effect = lower value): 0.965 (inactive) | normalized growth (locus YGL248W, strain PDE1, stronger effect = lower value): 0.863 (active) | normalized growth (locus YGL253W, strain hxk2, stronger effect = lower value): 0.94 (inactive) | normalized growth (locus YGR078C, strain PAC10, stronger effect = lower value): 0.828 (active) | normalized growth (locus YGR135W, strain pre9, stronger effect = lower value): 0.784 (active) | normalized growth (locus YGR229C, strain SMI1, stronger effect = lower value): 0.598 (active) | normalized growth (locus YGR252W, strain gcn5, stronger effect = lower value): 0.588 (active) | normalized growth (locus YHR013C, strain ard1, stronger effect = lower value): 0.799 (active) | normalized growth (locus YHR027C, strain rpn1, stronger effect = lower value): 0.953 (inactive) | normalized growth (locus YHR030C, strain SLT2, stronger effect = lower value): 0.911 (active) and 0.965 (inactive) | normalized growth (locus YHR079C, strain IRE1 (second series), stronger effect = lower value): 0.93 (inactive) | normalized growth (locus YHR079C, strain IRE1, stronger effect = lower value): 0.979 (inactive) | normalized growth (locus YHR094C, strain hxt1, stronger effect = lower value): 0.997 (inactive) | normalized growth (locus YHR129C, strain ARP1, stronger effect = lower value): 0.99 (inactive) | normalized growth (locus YHR142W, strain chs7, stronger effect = lower value): 0.817 (active) | normalized growth (locus YHR200W, strain rpn10, stronger effect = lower value): 0.961 (inactive) | normalized growth (locus YIL066C, strain RNR3, stronger effect = lower value): 0.719 (active) | normalized growth (locus YIL073C, strain SPO22, stronger effect = lower value): 0.804 (inactive) | normalized growth (locus YIL125W, strain kgd1, stronger effect = lower value): 1 (inactive) | normalized growth (locus YIR030C, strain dcg1, stronger effect = lower value): 0.976 (inactive) | normalized growth (locus YJL092W, strain hpr5, stronger effect = lower value): 0.992 (inactive) | normalized growth (locus YJL095W, strain BCK1 (second series), stronger effect = lower value): 0.962 (inactive) | normalized growth (locus YJL095W, strain BCK1, stronger effect = lower value): 0.653 (active) and 0.972 (inactive) | normalized growth (locus YJL115W, strain asf1, stronger effect = lower value): 0.954 (inactive) | normalized growth (locus YJL129C, strain trk1, stronger effect = lower value): 0.805 (active) | normalized growth (locus YJL134W, strain LCB3, stronger effect = lower value): 0.999 (inactive) | normalized growth (locus YJL154C, strain vps35, stronger effect = lower value): 0.995 (inactive) | normalized growth (locus YJL164C, strain tpk1, stronger effect = lower value): 0.918 (inactive) | normalized growth (locus YJL166W, strain qcr8, stronger effect = lower value): 0.89 (active) | normalized growth (locus YJL168C, strain set2, stronger effect = lower value): 0.976 (inactive) | normalized growth (locus YJL187C, strain SWE1 (second series), stronger effect = lower value): 0.855 (active) | normalized growth (locus YJL187C, strain SWE1, stronger effect = lower value): 0.957 (inactive) | normalized growth (locus YJR043C, strain POL32, stronger effect = lower value): 0.934 (inactive) | normalized growth (locus YJR066W, strain TOR1, stronger effect = lower value): 0.884 (inactive)
